From PubChem BioAssay AID624330 (Southern Research Specialized Biocontainment Screening …, 2012)
The whole screen tested about 340,000 compounds, of which about 2,100 (0.62%) were called active.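 How the source made its calls: active means first-screen hits whose inhibition reached a set limit at any dose in the follow-up dose series; inconclusive means inhibition above the set first-screen limit but never retested; inactive means the rest.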 These entries were drawn from the full list. Results with a measured potency or affinity are listed apart.

Target: Rac GTPase-activating protein 1 (Homo sapiens) (UniProt Q9H0H5)
Assay: MgcRacGAP GTPase-activating activity inhibitors, confirmation, biochemical, ADP Hunter fluorescence, primary and confirmatory (AID 624330);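 further: fluorescence reports GDP produced by GAP-driven GTP hydrolysis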
Conditions: MgcRacGAP-stimulated Rac1 GTP hydrolysis, at 30 µM, stronger effect = higher value, GST-tagged Rac1 F28L mutant substrate

Chain of Rac GTPase-activating protein 1 (Homo sapiens) (Q9H0H5 whole entry, looked up): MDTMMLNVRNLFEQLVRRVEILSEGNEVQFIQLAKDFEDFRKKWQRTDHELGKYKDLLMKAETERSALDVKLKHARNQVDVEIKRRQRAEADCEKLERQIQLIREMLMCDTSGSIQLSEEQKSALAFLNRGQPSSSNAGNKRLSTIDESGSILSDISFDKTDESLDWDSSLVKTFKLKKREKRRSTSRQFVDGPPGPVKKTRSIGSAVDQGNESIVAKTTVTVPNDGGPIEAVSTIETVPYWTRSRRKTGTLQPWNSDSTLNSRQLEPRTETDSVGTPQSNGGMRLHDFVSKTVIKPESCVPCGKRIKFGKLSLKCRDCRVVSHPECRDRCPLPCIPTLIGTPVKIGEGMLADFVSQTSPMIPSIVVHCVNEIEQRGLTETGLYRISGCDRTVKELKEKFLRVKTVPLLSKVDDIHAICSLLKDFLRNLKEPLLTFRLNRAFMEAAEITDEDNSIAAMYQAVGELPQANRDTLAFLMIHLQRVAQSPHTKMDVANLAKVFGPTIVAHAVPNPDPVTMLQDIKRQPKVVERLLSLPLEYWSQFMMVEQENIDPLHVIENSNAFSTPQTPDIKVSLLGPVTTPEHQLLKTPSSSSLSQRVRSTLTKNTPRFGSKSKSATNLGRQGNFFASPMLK

inhibition, inactive:
O=C1c2ccccc2NC(c2ccccn2)N1c1ccccc1F (configuration not stated) 6.7%, O=C(NC1CCCCC1)c1cc(S(=O)(=O)N2CCCC2)ccc1Cl 9.3%, CCOC(=O)COc1nc(OC)nc(N2CCOCC2)n1 13%, Nc1ccc2nc(-c3cccc(-c4nc5ccc(N)cc5[nH]4)c3)[nH]c2c1 25.9%, Nc1cccc(-c2nc3ccccc3[nH]2)c1 8.22%, Nc1ccc(-c2nc3ccccc3[nH]2)cc1 8.27%, Nc1ccc2nc(C(F)(F)F)[nH]c2c1 7.12%, O=C(OCC(=O)N1CCN(C(=O)c2ccco2)CC1)c1sc2cc(F)ccc2c1Cl 3.78%, COC(=O)c1ccc(C(=O)OC)c(NC(=O)CN(C)Cc2cccc(Cl)c2Cl)c1 5.99%, Cc1nc2cc3nc(C)sc3cc2s1 10.8%, COc1ccc(CCC(=O)N/N=C/c2ccc3c(c2)OCO3)cc1 4.06%, O=C(Cc1ccc(Cl)cc1)N/N=C/c1ccccc1 3.03%, O=C(Cc1ccc(Cl)cc1)N/N=C/c1cccc(O)c1 -4.31%, O=C(CCc1ccc(O)cc1)NN=Cc1ccc2c(c1)OCO2 28.7%, O=C(CCC(=O)OCc1ccc([N+](=O)[O-])cc1)Nc1ccc(F)cc1 4.88%, O=C(CC(c1ccccc1)c1ccccc1O)NCCN1CCOCC1 (configuration not stated) -6.2%, Nc1ccccc1-n1c(=O)n(Cc2ccccc2F)c(=O)c2[nH]cnc21 3.12%, C=CCn1c(SCc2cc(=O)n3cc(C)ccc3n2)nnc1-c1cccc(C)c1 8.24%, CSCC[C@H](NC(=O)OC(C)(C)C)C(=O)N1CCC(C(=O)NCC(=O)Nc2ccc(C)cc2)CC1 -4.04%, COCCNC(=O)c1ccc(-c2csc(C)n2)cc1 3.59%, C[C@@H]1CN([C@H](C)CO)C(=O)c2cc(Br)cnc2O[C@@H]1CN(C)C(=O)C1CCOCC1 8.56%, CNc1nnc(-c2ccncc2)s1 6.68%, CNc1nnc(-c2cccc(N(C)C)c2)s1 4.36%, Cc1cc(OCC(=O)NCC2CCC(C(=O)O)CC2)c2c(C)c(Cc3ccccc3)c(=O)oc2c1 (configuration not stated) 1.13%, CCCc1cc(=O)[nH]c(SCC(=O)NC)n1 2.55%, CCCCNC(=O)c1ccc(CS(=O)(=O)c2ccc(OC)cc2)o1 -10.9%, CCOc1ccc(S(=O)(=O)Nc2ccc(C(=O)NCC(c3ccc(OC)cc3)N3CCOCC3)cc2)cc1 (configuration not stated) 5.24%, COc1ccc(CN2CCC(=O)N(CCO)CC2)cc1OC 7.88%, O=C(c1ccco1)N1CCN(Cc2cn[nH]c2-c2ccc(F)cc2F)CC1 -5.62%, Cn1c(=O)[nH]c(Nc2ccccc2)c([N+](=O)[O-])c1=O 5.65%, Cn1c(=O)[nH]c(Nc2ccc(F)cc2)c([N+](=O)[O-])c1=O 8.12%, Cc1ccc(C(=O)NCCCNC(=O)c2ccco2)cc1 4.3%, CN(CC(=O)Nc1c(Cl)cccc1Cl)C(=O)C1CCN(C(=O)Nc2ccccc2)CC1 -1.59%, COc1ccccc1CCC(=O)OCC(=O)Nc1ccc(C(N)=O)cc1 -2.01%, Cc1ccc(S(=O)(=O)N2CCCCC2)cc1NC(=O)CSc1nc(N)cc(=O)[nH]1 4.78%, COC(=O)c1c(N)sc(C(=O)N2CCOCC2)c1C 8.37%, Cc1c(-c2ccccc2)sc(Br)c1C(=O)N1CCOCC1 2.64%, Cc1ccc(N(C(C)C(=O)O)S(=O)(=O)c2cccnc2)cc1 (configuration not stated) 4.39%, COc1ccc(/C=C2\C(=O)ON=C2c2ccccc2)cc1 24.6%, O=C1ON=C(c2ccccc2)/C1=C/c1cccnc1 3.82%, O=C1ON=C(c2ccccc2)/C1=C/c1ccc(-c2ccccc2[N+](=O)[O-])o1 7.69%, Cc1ccc(C2=NOC(=O)/C2=C\C=C\c2ccccc2)cc1 6.67%, CN(C)/C=C1\C(=O)ON=C1c1ccccc1 11.7%, Cc1ccc(C2=NOC(=O)/C2=C\c2ccccc2)cc1 8.59%, COc1cc([N+](=O)[O-])ccc1-c1ccc(/C=C2\C(=O)ON=C2c2ccccc2)o1 25%, O=C1ON=C(c2ccccc2)/C1=C\c1ccco1 19.1%, Cc1ccc(CNS(=O)(=O)NCc2ccc(Cl)cc2)cc1 0.28%, COc1ccc(N2CCN(C(=O)COC(=O)CCS(=O)(=O)c3ccc(C)cc3)CC2)cc1 20.8%, O=S(=O)(c1ccc2ccccc2c1)N1CCNCC1 11.3%, COc1ccc(CNC(=O)CN(C(=O)CCC(=O)Nc2ccccn2)c2cccc(C)c2C)cc1 6.1%, CCc1nnc(NC(=O)CSc2nnc3ncccn23)s1 4.86%, CC(=O)Nc1cccc(NC(=O)CSc2n[nH]c(-c3ccccc3)n2)c1 2.62%, O=[N+]([O-])c1ccccc1S(=O)(=O)N1CCCc2ccccc21 -4.93%, O=c1c(O)c(-c2ccccc2)oc2cc(O)cc(O)c12 9.81%, COc1ccc(-c2coc3cc(O)ccc3c2=O)cc1 -1.73%, O=c1c(O)c(-c2ccc(O)c(O)c2)oc2cc(O)cc(O)c12 24.2%, O=c1cc(O)c2ccc(O)cc2o1 11.2%, O=c1c(-c2ccc(F)cc2)coc2cc(O)ccc12 2.56%, COc1ccc(-c2oc3cc(O)c(OC)c(O)c3c(=O)c2OC)cc1O 26.4%, O=c1c(O)c(-c2cc(O)c(O)c(O)c2)oc2cc(O)cc(O)c12 -51.5%, COc1c(-c2ccc(O)cc2)oc2cc(O)cc(O)c2c1=O 8.09%, CC1(C)CC(=O)C(N=Nc2ccc3ncsc3c2)=C(O)C1 9.23%, Cc1cc(C)c(/C([O-])=C(/C(=S)Nc2ccc(SC(F)F)cc2)[n+]2ccccc2)cc1C -14.3%, Cc1cc(C(=O)N2CCCC(N3CCN(c4cccc(Cl)c4)CC3)C2)n(C)n1 (configuration not stated) 9.25%, O=C(COc1ccccc1)N[C@@H]1c2ccccc2CC[C@@H]1OCc1ccccc1 3.68%, CCN(C(=S)NC(=O)c1ccco1)c1cccc2ccccc12 15.5%, N/C(Cc1ccc(Cl)cc1Cl)=N\OC(=O)Cc1cccs1 6.38%, O=C(COc1ccc(-c2nnco2)cc1)NC1CCS(=O)(=O)C1 (configuration not stated) 2.22%, Cn1c(SCC(=O)N2CCc3ccccc3C2)nnc1-c1cccs1 -0.2%, COc1cc(C=C2C(=O)c3ccccc3C2=O)cc(OC)c1 5.79%, COc1cc(/C=C2/CCc3ccccc3C2=O)cc(OC)c1OC 4.12%, COc1cc(/C=C2\CCc3ccccc3C2=O)cc(OC)c1OC 4.54%, COc1cccc(/C=C2\CCc3ccccc3C2=O)c1 7.06%, COc1ccc(/C=C2\CCc3ccccc3C2=O)cc1O 12.2%, COc1cc(C=C2C(=O)c3ccccc3C2=O)ccc1O 15.4%, Cc1nc(NCC(c2ccccc2)N(C)C)c2c(C)c(C)sc2n1 (configuration not stated) 7.93%, C=CCNC(=O)CN1CCN(Cc2ccc3c(c2)OCO3)CC1 6.33%, O=C(NNc1ccccc1[N+](=O)[O-])NC1CCCCC1 2.65%, Cc1ccc(NC(=O)CCn2c(=O)c3cccn3c3ccccc32)cc1C 7.75%, CN(CC(=O)Nc1ccccc1N1CCCC1)S(=O)(=O)c1ccc(F)cc1 3.64%, CCOC(=O)NNC(=O)c1[nH]c2ccc(Br)cc2c1-c1ccccc1 9.63%, O=C(O)c1cccc(Nc2nc(C(F)(F)F)nc3ccccc23)c1 2.84%, OCCN(CCO)c1ccc(C(c2ccccc2Cl)c2ccc(N(CCO)CCO)cc2Cl)c(Cl)c1 4.93%, OCCN(CCO)c1cc2c3ccccc3ccc2c2ccccc12 16%, CC(Oc1cc2oc(=O)c3c(c2cc1Cl)CCCC3)C(=O)NCCN1CCOCC1 (configuration not stated) 11.2%, CCC(C)c1ccc(NC(=S)NCCn2cc(Cl)cn2)cc1 (configuration not stated) 10.6%, CC1Cc2ccccc2N1C(=S)Nc1ccc(S(N)(=O)=O)cc1 (configuration not stated) 10.7%, CC(NCc1ccc(S(N)(=O)=O)cc1)C(=O)N1CCc2ccccc21 (configuration not stated) 16.2%, CCOC(=O)N1CCN(c2c(N3CCN(c4ccc(F)cc4)CC3)c(=O)c2=O)CC1 6.14%, O=C(CCCn1c(=S)[nH]c2cc3c(cc2c1=O)OCO3)NCCc1ccccc1Cl 9.48%, Cc1ccc(Nc2nc(-c3ccncc3)cs2)cc1 8.27%, Clc1ccc(Nc2nc(-c3ccncc3)cs2)cc1 9.41%, Nc1ccc(C(=O)Nc2ccc(Nc3ccncc3)cc2)cc1 5.48%, Nc1ccc(Nc2ccncc2[N+](=O)[O-])cc1 8.85%, CSc1cc(/C=N/O)c(SC)s1 3.21%, CCCn1c2ccccc2c2cnn(CC(=O)N3CCN(C4CCCCC4)CC3)c(=O)c21 10.4%, O=C(O)c1cc([N+](=O)[O-])cc([N+](=O)[O-])c1N1CCN(c2cccc(C(F)(F)F)c2)CC1 -6.28%
